Source: PubChem BioAssay (EPA / NIEHS)
“And” between values parts separate entries of the source, which are not always exact repeats. Equal entries are not always repeated. A structure can be active in one record and inactive in another. The source made the active and inactive calls. How the source made its calls: active means hit-call score of the fitted dose curve at least 0.9, where 1 is the maximum; inactive means score below 0.9.

How the values were obtained:
[1] = read-out: Monocyte Chemoattractant Protein-1 (MCP1), CCL2 (gene 6347); test: BSK_CASM3C_MCP1: BioMAP Diversity Plus: CASM3C Assay for Monocyte Chemoattractant Protein-1 (MCP1) Biomarker Activity (AID 2283046); conditions: primary human coronary artery smooth muscle cells; actives raise or lower the signal;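 further: MCP-1 level quantified by ELISA 24 h after dosing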
[2] = BSK_CASM3C_Proliferation: Cell Proliferation Assessment in the BioMAP Diversity Plus: CASM3C Assay (AID 2283047); conditions: primary human coronary artery smooth muscle cells;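 further: sulforhodamine B total protein stain as relative cell number at 560 nm; sub-confluent cells exposed 48 h before staining; fitted both ways against DMSO so gain or loss of cell number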
[3] = read-out: Monokine induced gamma interferon (MIG), CXCL9 (gene 4283); test: BSK_CASM3C_MIG: BioMAP Diversity Plus: CASM3C Assay for Monokine induced gamma interferon (MIG) Biomarker Activity (AID 2283048); conditions: primary human coronary artery smooth muscle cells; actives raise or lower the signal;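 further: MIG protein level measured by ELISA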
[4] = read-out: serum amyloid A (SAA), SAA1 (gene 6288); test: BSK_CASM3C_SAA: BioMAP Diversity Plus: CASM3C Assay for serum amyloid A (SAA) Biomarker Activity (AID 2283049); conditions: primary human coronary artery smooth muscle cells; actives raise or lower the signal;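 further: SAA protein level quantified by ELISA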
[5] = BSK_CASM3C_SRB: Viability Assessment in the BioMAP Diversity Plus: CASM3C Assay (AID 2283050); conditions: primary human coronary artery smooth muscle cells;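 further: total protein by SRB staining as cytotoxicity measure in parallel cultures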
[6] = read-out: Thrombomodulin, THBD (gene 7056); test: BSK_CASM3C_Thrombomodulin: BioMAP Diversity Plus: CASM3C Assay for Thrombomodulin Biomarker Activity (AID 2283051); conditions: primary human coronary artery smooth muscle cells; actives raise or lower the signal;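 further: thrombomodulin protein level measured by ELISA 24 h after dosing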
[7] = read-out: Tissue Factor, F3 (gene 2152); test: BSK_CASM3C_TissueFactor: BioMAP Diversity Plus: CASM3C Assay for Tissue Factor Biomarker Activity (AID 2283052); conditions: primary human coronary artery smooth muscle cells; actives raise or lower the signal;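 further: cell surface tissue factor protein level read by ELISA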
[8] = read-out: Interferon-gamma inducible Protein 10 (IP10), CXCL10 (gene 3627); test: BSK_hDFCGF_IP10: BioMAP Diversity Plus: hDFCGF Assay for Interferon-gamma inducible Protein 10 (IP10) Biomarker Activity (AID 2283053); conditions: primary human foreskin fibroblasts; actives raise or lower the signal
How it was run: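 Human foreskin fibroblast primary cells (hDFCGF system) were dosed with chemical and assayed at 24 h; IP-10 measured by ELISA. Activity fitted bidirectionally relative to DMSO negative control as baseline.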

[9] = read-out: Urokinase-type plasminogen activator receptor (uPAR), PLAUR (gene 5329); test: BSK_CASM3C_uPAR: BioMAP Diversity Plus: CASM3C Assay for Urokinase-type plasminogen activator receptor (uPAR) Biomarker Activity (AID 2283054); conditions: primary human coronary artery smooth muscle cells; actives raise or lower the signal;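 further: cell-surface uPAR protein level quantified by ELISA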
[10] = read-out: Vascular cell adhesion molecule 1 (VCAM1), VCAM1 (gene 7412); test: BSK_CASM3C_VCAM1: BioMAP Diversity Plus: CASM3C Assay for Vascular cell adhesion molecule 1 (VCAM1) Biomarker Activity (AID 2283055); conditions: primary human coronary artery smooth muscle cells; actives raise or lower the signal;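 further: VCAM-1 protein level quantified by ELISA on the cells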
[11] = read-out: Collagen III, COL3A1 (gene 1281); test: BSK_hDFCGF_CollagenIII: BioMAP Diversity Plus: hDFCGF Assay for Collagen III Biomarker Activity (AID 2283056); conditions: primary human foreskin fibroblasts; actives raise or lower the signal
How it was run: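 ELISA read-out of collagen III from human skin fibroblast cultures sampled 24 h post-dosing. Values were derived by bidirectional fitting relative to the DMSO vehicle control.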

[12] = read-out: Epidermal growth factor receptor (EGFR), EGFR (gene 1956); test: BSK_hDFCGF_EGFR: BioMAP Diversity Plus: hDFCGF Assay for Epidermal growth factor receptor (EGFR) Biomarker Activity (AID 2283057); conditions: primary human foreskin fibroblasts; actives raise or lower the signal
How it was run: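 Primary human foreskin fibroblasts were exposed to compound for 24 h, after which cell-surface EGFR was quantified by ELISA. Activity was fitted bidirectionally against the DMSO negative control as baseline.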

[13] = read-out: Interleukin-8 (IL8), CXCL8 (gene 3576); test: BSK_hDFCGF_IL8: BioMAP Diversity Plus: hDFCGF Assay for Interleukin-8 (IL8) Biomarker Activity (AID 2283058); conditions: primary human foreskin fibroblasts; actives raise or lower the signal
How it was run: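 Cells used are human skin primary fibroblasts. Chemical is added, cultures run 24 h, then IL-8 is quantified by ELISA, and gain or loss versus DMSO control is fitted in both directions.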

[14] = BSK_hDFCGF_Proliferation: Cell Proliferation Assessment in the BioMAP Diversity Plus: hDFCGF Assay (AID 2283059); conditions: primary human foreskin fibroblasts;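 further: curves fitted for both rise and fall of signal versus DMSO baseline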
How it was run: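 This proliferation readout used SRB total-protein staining of human foreskin fibroblasts […], normalized to DMSO with bidirectional curve fitting.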

[15] = read-out: Macrophage colony-stimulating factor (MCSF), CSF1 (gene 1435); test: BSK_hDFCGF_MCSF: BioMAP Diversity Plus: hDFCGF Assay for Macrophage colony-stimulating factor (MCSF) Biomarker Activity (AID 2283060); conditions: primary human foreskin fibroblasts; actives raise or lower the signal
How it was run: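 Primary human foreskin fibroblasts dosed with chemical; 24 h later, M-CSF quantified by ELISA; curves fitted in both directions vs DMSO negative control.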

[16] = BSK_hDFCGF_SRB: Viability Assessment in the BioMAP Diversity Plus: hDFCGF Assay (AID 2283061); conditions: primary human foreskin fibroblasts;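 further: cells exposed to compound for 24 h before the read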
How it was run: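 Readout is SRB absorbance at 560 nm, reflecting total protein in parallel cultures of human foreskin fibroblasts harvested 24 h after chemical dosing. Activity was fitted bidirectionally relative to DMSO.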

[17] = read-out: TIMP metallopeptidase inhibitor 1 (TIMP1), TIMP1 (gene 7076); test: BSK_hDFCGF_TIMP1: BioMAP Diversity Plus: hDFCGF Assay for TIMP metallopeptidase inhibitor 1 (TIMP1) Biomarker Activity (AID 2283062); conditions: primary human foreskin fibroblasts; actives raise or lower the signal
How it was run: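 Human skin fibroblasts (primary), hDFCGF system; compound exposure 24 h; TIMP-1 by ELISA; bidirectional fit vs DMSO negative control; overt cytotoxicity by SRB in parallel wells.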

[18] = read-out: Monokine induced gamma interferon (MIG), CXCL9 (gene 4283); test: BSK_hDFCGF_MIG: BioMAP Diversity Plus: hDFCGF Assay for Monokine induced gamma interferon (MIG) Biomarker Activity (AID 2283063); conditions: primary human foreskin fibroblasts; actives raise or lower the signal
How it was run: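 Chemicals were added to primary human foreskin fibroblast cultures, which were sampled 24 h later. MIG levels were then quantified by ELISA and responses fitted in both directions relative to DMSO.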

[19] = read-out: Matrix Metallopeptidase 1 (MMP1), MMP1 (gene 4312); test: BSK_hDFCGF_MMP1: BioMAP Diversity Plus: hDFCGF Assay for Matrix Metallopeptidase 1 (MMP1) Biomarker Activity (AID 2283064); conditions: primary human foreskin fibroblasts; actives raise or lower the signal
How it was run: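 Primary human foreskin fibroblasts in the hDFCGF system were dosed with test chemical, and MMP1 was measured by ELISA 24 h later. Values come from bidirectional curve fitting against the DMSO baseline.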

[20] = read-out: Vascular cell adhesion molecule 1 (VCAM1), VCAM1 (gene 7412); test: BSK_hDFCGF_VCAM1: BioMAP Diversity Plus: hDFCGF Assay for Vascular cell adhesion molecule 1 (VCAM1) Biomarker Activity (AID 2283065); conditions: primary human foreskin fibroblasts; actives raise or lower the signal;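 on AC50: VCAM-1 protein level quantified by ELISA after 24 h chemical exposure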
How it was run: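 Human foreskin fibroblast primary cells, chemical exposure 24 h; VCAM-1 by ELISA; bidirectional fit, DMSO = negative control/baseline.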

Measured: AC50

CCN(C(=O)c1cc(C)cc(OC[C@H](C)Nc2ccncc2)c1)C(C)C
inactive: [1] | [2] | [3] | [4] | [5] | [6] | [7] | [8] | [9] | [10] | [11] | [12] | [13] | [14] | [15] | [16] | [17] | [18] | [19] | [20]

CCn1nc(Cc2ccccc2)cc1C1CCN(C[C@H]2C[C@H](N(C)[C@@H](C(=O)O)C(C)C)C[C@@H]2c2cccc(F)c2)CC1
inactive: [1] | [2] | [3] | [4] | [5] | [6] | [7] | [8] | [9] | [10] | [11] | [12] | [13] | [15] | [16] | [17] | [18] | [19] | [20]
active: [14] 12.9 µM

Nc1cccc(N)c1
inactive: [1] | [2] | [3] | [4] | [5] | [6] | [7] | [8] | [9] | [10] | [11] | [12] | [13] | [15] | [16] | [17] | [18] | [19] | [20]
active: [14] 0.148 µM

CC(C)=CCCC(C)=CC=O
active: [14] 28.1 µM
inactive: [1] | [2] | [3] | [4] | [5] | [6] | [7] | [8] | [9] | [10] | [11] | [12] | [13] | [15] | [16] | [17] | [18] | [19] | [20]

Cn1cnc([N+](=O)[O-])c1Sc1ncnc2nc[nH]c12
inactive: [1] | [3] | [4] | [5] | [6] | [7] | [8] | [9] | [10] | [11] | [12] | [13] | [14] | [16] | [17] | [18] | [19] | [20]
active: [2] 10.2 µM and 12 µM and 4.25 µM | [8] 4.43 µM and 7.98 µM | [10] 15.6 µM and 8.5 µM | [11] 4.26 µM | [14] 19.9 µM | [20] 12.6 µM and 16 µM

Cc1ccc(C)c(O)c1
inactive: [1] | [2] | [3] | [4] | [5] | [6] | [7] | [8] | [9] | [10] | [11] | [12] | [13] | [14] | [15] | [16] | [17] | [18] | [19] | [20]

C=CCCCCCCCCC(=O)O
inactive: [1] | [2] | [3] | [4] | [5] | [6] | [7] | [8] | [9] | [10] | [11] | [12] | [13] | [14] | [15] | [16] | [17] | [18] | [19] | [20]

COc1cccc(-c2ccc(/C=C\CN3CCCCCC3)cc2Cl)c1
inactive: [1] | [3] | [6] | [7] | [10]
active: [2] 29.8 µM | [4] 32 µM | [5] 25 µM | [8] 27.3 µM | [9] 25.9 µM | [11] 12.1 µM | [12] 32.2 µM | [13] 34.1 µM | [14] 3.59 µM | [15] 22.4 µM | [16] 27.2 µM | [17] 29.1 µM | [18] 34.5 µM | [19] 34.4 µM | [20] 30.5 µM

Fc1ccccc1[C@@H](F)COC1CCC(Nc2ncnc3[nH]ncc23)CC1 (stereo partly drawn)
active: [2] 29.2 µM | [9] 9.15 µM | [10] 7.56 µM | [14] 10.3 µM
inactive: [1] | [3] | [4] | [5] | [6] | [7] | [8] | [11] | [12] | [13] | [16] | [17] | [18] | [19] | [20]

CCOC(=O)COc1ccc2c(c1)CC(NCC(O)c1cccc(Cl)c1)CC2 (stereo not drawn)
inactive: [1] | [3] | [4] | [5] | [6] | [7] | [9] | [10]
active: [2] 27.2 µM | [8] 26.3 µM | [11] 30.6 µM | [12] 33.4 µM | [13] 32.1 µM | [14] 9.71 µM | [15] 14.6 µM | [16] 26.9 µM | [17] 28.8 µM | [18] 26.8 µM | [19] 33.9 µM | [20] 21.9 µM

CC(C)CC(C)(O)C#CC(C)(O)CC(C)C (stereo not drawn)
inactive: [1] | [2] | [3] | [4] | [5] | [6] | [7] | [8] | [9] | [10] | [11] | [12] | [13] | [14] | [15] | [16] | [17] | [18] | [19] | [20]

O=c1[nH]c2ccc(S(=O)CCN3CCC(Cc4ccc(F)cc4)CC3)cc2o1 (stereo not drawn)
inactive: [1] | [2] | [3] | [4] | [5] | [6] | [7] | [8] | [9] | [10] | [12] | [13] | [15] | [16] | [17] | [18] | [19] | [20]
active: [11] 13.9 µM | [14] 4.49 µM
